Holding throughout (assay): NCI-60 one-dose screen, 48 h (100 = growth as untreated, 0 = no growth, -100 = all killed)
The test system of one test is SNB-75 CNS. Conditions: 10 µM.
In a further test the test system is SNB-19 CNS. The following applies: 10 µM.
For a further test, the system named is U251 CNS. Conditions: 10 µM.
The test system of a further test is PC-3 prostate. The following applies: 10 µM.
In a further test the test system is SK-MEL-5 melanoma. The following applies: 10 µM.
The subject of another test is UACC-62 melanoma. Conditions: 10 µM unless noted.
The subject of a further test is LOX IMVI melanoma. The following applies: 10 µM.
For another test, the system named is SK-MEL-28 melanoma. Conditions: 10 µM.
For the next test, the system named is EKVX NSCLC. The following applies: 10 µM.
The test system of the next test is SN12C renal. Conditions: 10 µM.
A further test concerns UO-31 renal. The following applies: 10 µM.
For a further test, the system named is TK-10 renal. The following applies: 10 µM unless noted.
Another test relates to ACHN renal. The following applies: 10 µM.
The test system of a further test is A498 renal. The following applies: 10 µM.
For a further test, the system named is HL-60(TB) leukemia. Conditions: 10 µM.
In the next test the test system is CCRF-CEM leukemia. Conditions: 10 µM.
For the next test, the system named is HT29 colon. The following applies: 10 µM.
A further test concerns SK-MEL-2 melanoma. Conditions: 10 µM.
A further test concerns CAKI-1 renal. The following applies: 10 µM.

Where “and” joins values, the source holds several entries; their conditions need not be identical. Equal values may be shown once. This is part of a sample that, as a whole, favours compounds with a hit. Of some 83,000 tested, about 20% had one in any assay.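 Step 1: grow cells in 96-well plates. Step 2: add test compound at a single concentration. Step 3: incubate 48 h. Step 4: record percent growth.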 Values without a mark were called inactive. Calls of active or inactive are those of the source. Rule for the calls: active = growth percent below 10; inactive = the rest.

In the case of `COc1cc([N+](=O)[O-])c2ncccc2c1[N+](=O)[O-]`, the growth with SNB-75 CNS was 61.3%; with SNB-19 CNS, 96%; in the test on U251 CNS, 41.9%; with PC-3 prostate, 66.4%; in the test with SK-MEL-5 melanoma, 95.6%; in the test with UACC-62 melanoma, 74%. Further, the growth in the test with LOX IMVI melanoma was 12.2%; in the test on SK-MEL-28 melanoma, 90.9%; in the test with EKVX NSCLC, 102%; with SN12C renal, 71.4%; in the test with UO-31 renal, 41%; with TK-10 renal, 27.1%. Besides, the growth with ACHN renal was 56.1%; in the test with A498 renal, 122%; in the test on HL-60(TB) leukemia, 65.5%; with CCRF-CEM leukemia it was 22.9%.
Regarding `CC(C)C1(NC(=O)C2CC3c4cccc5[nH]cc(c45)CC3N(C)C2)OC2(O)C3CCCN3C(=O)C(Cc3ccccc3)N2C1=O` (stereo not given), the growth with HT29 colon was 101%; in the test on SNB-75 CNS, -1.61% (active); in the test with SNB-19 CNS it was 102%; with U251 CNS it was 98.8%; in the test on PC-3 prostate, 81.1%; in the test with SK-MEL-5 melanoma, 89.8%. Further, the growth is 86.4% with UACC-62 melanoma; 91% in the test with LOX IMVI melanoma; 107% in the test with SK-MEL-2 melanoma; 98.8% with EKVX NSCLC; 91.3% with UO-31 renal; 123% in the test with TK-10 renal. Also, the growth in the test on ACHN renal is 83%; in the test on A498 renal, 97.5%; in the test on HL-60(TB) leukemia, 73.9%; in the test on CCRF-CEM leukemia, 135%.
Regarding `COC(=O)C1C(O)C(C)C(O)C(C)/C=C\C=C(C)C(=O)Nc2c(C)c(OC(C)=O)c3c(c2O)C(=O)C(C)=C2OCOC(=C23)C(C)=CC(C)(O)C(O)C(C)C1O` (stereo not given), the growth was 90.3% in the test with HT29 colon; 32.4% with SNB-75 CNS; 99.1% in the test on SNB-19 CNS; 45.9% in the test with U251 CNS; 48.8% in the test with PC-3 prostate; 99% in the test on SK-MEL-5 melanoma. Besides, the growth in the test with UACC-62 melanoma was 97.4%; with LOX IMVI melanoma, 78.7%; in the test with SK-MEL-2 melanoma, 96.2%; with EKVX NSCLC, 110%; in the test with UO-31 renal it was 103%; in the test with TK-10 renal, 107%. Moreover, the growth is 85.7% with ACHN renal; 95.5% in the test with CAKI-1 renal; 102% with A498 renal; 72.3% in the test with HL-60(TB) leukemia; 96.1% in the test with CCRF-CEM leukemia.
As to `NNc1ccccc1`, the growth was 96.9% in the test with HT29 colon; 93.2% in the test with SNB-75 CNS; 96.7% with SNB-19 CNS; 103% in the test with U251 CNS; 87.9% in the test on SK-MEL-5 melanoma; 40.4% with UACC-62 melanoma. For the same compound, the growth with LOX IMVI melanoma was 65.3%; with SK-MEL-28 melanoma it was 107%; in the test with EKVX NSCLC it was 89.6%; with UO-31 renal it was 64%; with TK-10 renal it was 42.3%; in the test with ACHN renal it was 64.5%. The growth in the test with A498 renal was 97.5%; in the test with HL-60(TB) leukemia, 5.84% (active); with CCRF-CEM leukemia, 42.7%.
`C=C1C(=O)O[C@@H]2C[C@@H](C)[C@@H]3C=CC(=O)[C@@]3(C)[C@@H](O)[C@H]12`: the growth in the test on HT29 colon was -66% (active); in the test with SNB-75 CNS, -94.8% (active); with SNB-19 CNS, -63.7% (active); in the test on U251 CNS, -100% (active); in the test with PC-3 prostate, -62% (active); in the test on SK-MEL-5 melanoma it was -93.5% (active). The growth in the test on UACC-62 melanoma is -61.4% (active); in the test on LOX IMVI melanoma, -97% (active); in the test with SK-MEL-2 melanoma it was -24.4% (active); in the test with EKVX NSCLC, -61% (active); in the test on SN12C renal, 9.98% (active); in the test on UO-31 renal, -94.9% (active). For the same compound, the growth in the test with TK-10 renal was -97.9% (active); with ACHN renal, -93.5% (active); with CAKI-1 renal, -91.6% (active); with A498 renal, -17.1% (active); with CCRF-CEM leukemia, -42.4% (active).
With `CC(=O)c1ccccc1O`, the growth with HL-60(TB) leukemia was 85.9% and 82.5% and 101%.
For `CCCCCCCC[N+]12CN3CN(CN(C3)C1)C2`, the growth is 112% in the test with HT29 colon; 89.4% in the test on SNB-75 CNS; 90.1% with SNB-19 CNS; 101% with U251 CNS; 96.7% in the test with PC-3 prostate; 98% in the test on SK-MEL-5 melanoma. The growth with UACC-62 melanoma was 91.7%; with LOX IMVI melanoma, 97.5%; in the test on SK-MEL-28 melanoma it was 98.8%; in the test with SK-MEL-2 melanoma, 120%; in the test on SN12C renal, 96.8%; with UO-31 renal, 87.9%. Moreover, the growth in the test on TK-10 renal was 99.8%; with ACHN renal it was 99.5%; in the test with CAKI-1 renal, 92.5%; in the test with A498 renal it was 95.2%; in the test with HL-60(TB) leukemia it was 137%; in the test on CCRF-CEM leukemia, 97.1%.

The record behind these values is PubChem BioAssay (NCI).
